An excerpt weighted towards active compounds, which were near 8.8% of everything screened.
ALDH1A1 block = qHTS Assay for Inhibitors of Aldehyde Dehydrogenase 1 (ALDH1A1); Aldehyde dehydrogenase 1A1 (Homo sapiens), P00352; Purified ALDH1A1, NADH fluorescence, propionaldehyde substrate; Potency, µM (top dose mostly 75.3 µM), for inactives: at the highest dose activity, negative = inhibition, most hits filed as inhibitors; hit rate 7.3% among 220,000; AID 1030, 2008; active means well fitted inhibition curve with a large enough effect, not every such curve was filed as active; inconclusive means small, poorly fitted or top-dose-only effect, or another doubt; inactive means no such curve, though single readings can be large or run the other way;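 further: plate controls were no enzyme wells and a reference inhibitor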
HPGD inh = qHTS Assay for Inhibitors of HPGD (15-Hydroxyprostaglandin Dehydrogenase); 15-hydroxyprostaglandin dehydrogenase [NAD(+)] (Homo sapiens), P15428; purified HPGD, NADH fluorescence kinetic, PGE2 substrate; Potency, µM, for inactives: top-dose activity change, negative = inhibition, most hits filed as inhibitors; hit rate 4.3% among 150,000; AID 894, 2007; active means well fitted inhibition curve with a large enough effect, not every such curve was filed as active; inconclusive means small, poorly fitted or top-dose-only effect, or another doubt; inactive means no such curve, though single readings can be large or run the other way; further: on the % scale 0 is the no-effect control and ±100 the full control effect
Target sequence (P15428 whole entry, looked up): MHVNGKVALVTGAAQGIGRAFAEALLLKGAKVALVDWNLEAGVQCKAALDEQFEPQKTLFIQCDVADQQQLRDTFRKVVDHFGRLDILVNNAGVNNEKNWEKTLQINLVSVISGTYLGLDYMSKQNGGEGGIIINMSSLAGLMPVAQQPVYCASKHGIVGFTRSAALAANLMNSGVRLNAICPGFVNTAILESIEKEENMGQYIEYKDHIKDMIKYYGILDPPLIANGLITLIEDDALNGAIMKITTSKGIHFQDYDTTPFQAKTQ
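NADH formation kinetics: reaction with 30 uM PGE2 and 1 mM NAD+ (final), 20 nM enzyme, Tris-HCl pH 8 with Tween 20, after 15 min compound preincubation at room temperature. Fluorescence change, last versus first of five reads.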
HTT aggregate = qHTS Multiplex Assay to Identify Dual Action Probes in a Cell Model of Huntington: Aggregate Formation (GFP); PC12 HttQ103-GFP aggregates, Acumen cytometry, 40 h; Potency, µM (series often up to 46.1 µM), for the others: at the top dose activity change, negative = inhibition, actives largely listed as inhibitors; hit rate 1.1% among 220,000; AID 1688, 2009; further: on the % scale 0 is the no-effect control and ±100 the full control effect; nearly all actives have a fitted effect of over 60% in size
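Ecdysone-promoter PC12 model expressing HTT exon 1 Q103 fused to GFP, induced by tebufenozide at 100 nM final. Compounds titrated; aggregates sized 1–25 µm scored on a 488 nm laser cytometer.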
LMNA splice mod = qHTS Assay for Modulators of Lamin A Splicing; HeLa LMNA splicing GFP/RFP minigene ratio, 48 h; Potency, µM (doses to about 46.1 µM), for inactives: at the highest dose ratio change, negative = inhibition, most hits filed as inhibitors; hit rate 0.01% among 200,000; AID 1487, 2009; active means well fitted inhibition curve with a large enough effect in the signal ratio, with a control signal flat, not every such curve was filed as active; inconclusive means small, poorly fitted or top-dose-only effect, or effect the other way, or a change in a side signal; the % refers to the signal ratio; further: on the % scale 0 is the no-effect control and ±100 the full control effect
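Read-out is the ratio of GFP to DsRed2 object intensity, acquired by 488 nm laser-scanning cytometry on HeLa lamin A-EGFP minigene reporter cells. Compound incubation 48 hrs at 37 °C in Opti-MEM with 2% FBS; DMSO 0.5% final.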
HTT cytoprotect = qHTS Multiplex Assay to Identify Dual Action Probes in a Cell Model of Huntington: Cytoprotection (ATP). PC12 HTT-Q103 induced, cytoprotection, ATP luminescence, 40 h. Potency, µM (highest dose often 56.4 µM), for the others: cytoprotection (ATP increase), most hits filed as activators. hit rate 0.14% among 230,000. AID 1471, 2008; further: % of control where 0% means no effect; nearly all actives have a fitted effect of over 45% in size
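Compounds were screened for protection of PC12 cells against cell death after tebufenozide induction (100 nM final) of mutant Huntingtin exon 1 (Q103) fused to GFP.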
* = called active by the depositor; ? = inconclusive; / = no result shown; [ ] = dose if it differs, or a comment. Unless noted, the call rests on the fitted dose curve; in most records, active means well fitted curve in the direction sought with a large enough effect; inconclusive means small, poorly fitted or top-dose-only effect, or another doubt; inactive means no such curve, though single readings can be large; an effect the other way counts as inactive or inconclusive. Potency means the concentration at half of the fitted maximal effect.

SMILES | ALDH1A1 block | HPGD inh | HTT aggregate | LMNA splice mod | HTT cytoprotect
CCN(CC)S(=O)(=O)c1ccc2oc(C(=O)N3CCc4ccccc4C3)c(C)c2c1 | ? | 28µM* | ? | ? | 31%[10 µM]
CN(C)c1ccc(/C=N/NC(=O)C2COc3ccccc3O2)o1 (configuration not stated) | 22µM* | -11% | 32% | 1% | /
O=C(Nc1cc(S(=O)(=O)N2CCOCC2)ccc1O)c1ccc2c(c1)S(=O)(=O)c1ccccc1C2=O | 1.1µM* | / | 24% | -3%[46 µM] | /
CCC(=O)Nc1nnc(S(=O)(=O)N(C)Cc2ccccc2)s1 | / | / | / | 4%[46 µM] | /
COc1ccc(C/C(O)=C(\C#N)c2nc3ccccc3s2)cc1 | -6% | -27% | 13µM* | ? | 6%[10 µM]
C=CCN(CC=C)C(=S)NC(=O)c1ccc(OC)cc1 | 15µM* | / | / | ? | /
CCOc1cc(C(=O)CCC(=O)OCC(=O)N2c3ccccc3NC(=O)C2(C)C)ccc1O | 14µM* | -10% | 3% | 15% | 14%
Cc1ccc2[nH]c(-c3ccc(F)cc3F)cc(=O)c2c1 | ? | ? | / | / | -289%[96.6 µM]
S=c1[nH]nc(COc2ccccc2)n1Cc1ccccc1 | 11µM* | ? | 10% | ? | 10%[10 µM]
CN1CCN(Cc2c(O)ccc3occ(C(=O)c4ccccc4)c23)CC1 | 0% | -5% | -5% | -16% | 2%[10 µM]
C/C(=N\NC(=O)c1ccccn1)c1ccc(C(=O)O)s1 | 10µM* | / | 18%[9.22 µM] | / | 20%[10 µM]
Cc1ccc(-c2cc(NC(=O)CCl)n(-c3ccccc3)n2)cc1 | 0.5µM* | -10% | ? | ? | -93%
S=C(Nc1ccccc1)N(CCN1CCOCC1)Cc1cccc(Cl)c1 | -11% | / | -28% | / | 10%[10 µM]
CC(C)(C)c1ccc(C(=O)N2CCC(=O)N([C@H](COCc3ccc(Cl)cc3)Cc3ccccc3)CC2)cc1 | ? | -16% | / | / | /
CCc1ccc(NC(=O)CSC2=Nc3ccccc3C3=NC(CCC(=O)NCc4ccco4)C(=O)N23)cc1 (configuration not stated) | / | / | / | -1%[46 µM] | /
NS(=O)(=O)c1ccc(CCNC(=O)C(=O)C2C(=O)Nc3ccccc32)cc1 (configuration not stated) | / | / | -6%[9.22 µM] | / | 15%[10 µM]
COc1ccccc1-c1nnc2n1N=C(C)CS2 | -4% | -16% | -10% | 3% | -9%
CCOC(=O)CNC(=O)CSc1nc(-c2cccc(C)c2)ns1 | 20µM* | / | 4% | 9%[46 µM] | -67%
OCCC1CN(Cc2ccc3nsnc3c2)CCN1CCc1ccccc1 (configuration not stated) | -1% | / | 12%[9.22 µM] | 7%[46 µM] | 17%[10 µM]
CC(C)C(C)NC(=O)COC(=O)/C=C/c1ccc(S(=O)(=O)N2CCc3ccccc32)cc1 (configuration not stated) | ? | / | 7% | / | -9%[10 µM]
COc1cc(NC(=S)N2CCN(c3ccccn3)CC2)cc(OC)c1 | -6% | / | 8.9µM* | -13% | 21%[10 µM]
NC(=O)c1cc[n+](CC2=C(C(=O)O)N3C(=O)[C@@H](NC(=O)[C@@H](c4ccccc4)S(=O)(=O)[O-])[C@H]3SC2)cc1 | -10% | -25% | / | -13% | /
O=C(N/N=C/C1C(c2ccccc2)C1(Cl)Cl)c1cccc(Br)c1 (configuration not stated) | 11µM* | -11% | -6% | -10% | -21%
CC(=O)Nc1ccc(NC(=O)Cn2cnc3c(cnn3C(C)(C)C)c2=O)cc1 | 16µM* | 1% | 22% | -6% | 5%[1.9 µM]
CN(C)C(=O)OCC1COc2ccccc2O1 (configuration not stated) | / | / | -3%[9.22 µM] | / | 4%[10 µM]
O=C(NC(=S)Nc1cccc2[nH]ncc12)c1ccccc1 | ? | / | 10µM* | / | -9%
CSc1ccccc1NC(=O)COc1ccc(Cl)cc1 | -13% | 28µM* | -18% | ? | 16%[10 µM]
CCOC(=O)Cn1nnnc1C(CC)N(Cc1cc2ccc(C)cc2[nH]c1=O)C1CCCC1 (configuration not stated) | 20µM* | -16% | -14% | -7% | -20%[10 µM]
Cc1ccc(OCC(=O)c2cc(C)c(C)cc2C)c([N+](=O)[O-])n1 | 3.5µM* | -20% | ? | 5% | -34%
